Laboratory results from the supplement of paper PMC13380429.

System: Vero E6 infected with SARS-CoV-2
Assay: inhibition of SARS-CoV-2 cytopathic effect; higher = more antiviral protection, active = above 15
Conditions: 48 h

Measured: inhibition of SARS-CoV-2 cytopathic effect

C=CC1=C(C)c2cc3[nH]c(cc4nc(cc5[nH]c(cc1n2)c(C)c5CCC(=O)O)C(CCC(=O)O)=C4C)c(C)c3C=C [protoporphyrin-IX]
inactive: 1 nM -0.78% | 8.33 nM -0.99% | 100 nM -0.13% | 833.33 nM -0.31% | 10000 nM -4.69%

CC(=O)[C@H]1CC[C@H]2[C@@H]3C[C@H](C)C4=CC(=O)CC[C@]4(C)[C@H]3[C@@H](O)C[C@]12C [medrysone]
inactive: 1 nM -0.04% | 8.33 nM 1.55% | 100 nM -1.22% | 833.33 nM 0.73% | 10000 nM 3.22%

O=C(O)CCC(=O)c1ccc(-c2ccccc2)cc1 [fenbufen]
inactive: 1 nM -1.6% | 8.33 nM 2.58% | 100 nM -0.25% | 833.33 nM -2.57% | 10000 nM -2.49%

CNC(=O)c1ccccc1Nc1nc(Nc2ccc(N3CCOCC3)cc2OC)ncc1Cl
inactive: 1 nM -0.14% | 8.33 nM -2.52% | 100 nM -2.14% | 833.33 nM -3.76% | 10000 nM -10.9%

N#Cc1ccc(COC[C@H]2O[C@@H](n3c(NCc4ccc(Cl)c(Cl)c4)nc4c(N)ncnc43)[C@H](O)[C@@H]2O)cc1
inactive: 1 nM 2.98% | 8.33 nM -0.66% | 100 nM -1.89% | 833.33 nM -0.44% | 10000 nM -3.34%

CSc1ccc(C(=O)N[C@@H]2CCCC[C@@H]2NC(=O)CNC(=O)c2cc(C(F)(F)F)ccc2NC(=O)NC(C)C)cc1
inactive: 1 nM 4.3% | 8.33 nM -0.79% | 100 nM 0.52% | 833.33 nM 0.24% | 10000 nM 0.79%

COc1ccn2ncc(-c3nc4[nH]nc(NC(=O)c5ccc(F)cc5)c4cc3F)c2c1
inactive: 1 nM 1.72% | 8.33 nM -0.95% | 100 nM 0.38% | 833.33 nM -3.07% | 10000 nM -6.79%

C[C@H]1C[C@@H]2[C@H]([C@@H](O)C[C@@]3(C)[C@H]2CC[C@]3(O)C(=O)COC(=O)CCC(=O)O)[C@@]2(C)C=CC(=O)C=C12 [methylprednisolone-sodium-succinate]
inactive: 1 nM -0.2% | 8.33 nM 2.8% | 100 nM 0.5% | 833.33 nM -0.11% | 10000 nM -2.89%

COc1cccc(OC)c1-c1cc(C(=O)N[C@@H](CC(C)C)C(=O)O)nn1-c1ccnc2cc(Cl)ccc12
inactive: 1 nM 2.48% | 8.33 nM 1.4% | 100 nM -0.45% | 833.33 nM -0.64% | 10000 nM -0.46%

CN1CCN(c2ccc3[nH]c(-c4ccc5[nH]c(-c6ccc(O)cc6)nc5c4)nc3c2)CC1 [pibenzimol]
inactive: 1 nM -0.58% | 8.33 nM -1.08% | 100 nM 1.05% | 833.33 nM 2.62% | 10000 nM 4.07%

O=C(N[C@H](CO)[C@H](O)c1ccc([N+](=O)[O-])cc1)C(Cl)Cl [chloramphenicol]
inactive: 1 nM 0.28% | 8.33 nM -0.6% | 100 nM -1.23% | 833.33 nM 0.21% | 10000 nM -3.04%

C[C@H](N/C(=N/C#N)Nc1cccc2ncccc12)c1ccccc1
inactive: 1 nM -1.75% | 8.33 nM -2.48% | 100 nM -3.44% | 833.33 nM 1.32% | 10000 nM 1.97%

CC(C)(O)CS(=O)(=O)Nc1ccc2c(c1)CCN(C(=O)COc1cccnc1)C2 [Nampt-IN-1]
inactive: 1 nM -1.96% | 8.33 nM -2.55% | 100 nM -5.64% | 833.33 nM -15.6% | 10000 nM -25.6%

O=C1CCC2CCC(=O)N12 [rolziracetam]
inactive: 1 nM 0.67% | 8.33 nM 1.21% | 100 nM 1.49% | 833.33 nM -1.36% | 10000 nM -2.89%

COc1cc2c(N3CCN(C(=O)Nc4ccc(OC(C)C)cc4)CC3)ncnc2cc1OCCCN1CCCCC1 [tandutinib]
inactive: 1 nM -3.74% | 8.33 nM -4.22% | 100 nM -2.54% | 833.33 nM 0.88% | 10000 nM 0.92%

CCCC(C)NC(=O)c1ccc(Cl)c(Cl)c1 (stereo not given)
inactive: 1 nM 1.38% | 8.33 nM 1.88% | 100 nM 1.26% | 833.33 nM -2.38% | 10000 nM -1.56%

C=C1CC[C@H](O)C/C1=C/C=C1\CCC[C@]2(C)[C@@H]([C@H](C)CCCC(C)C)CC[C@@H]12 [cholecalciferol]
inactive: 1 nM -2.37% | 8.33 nM -2.07% | 100 nM -1.56% | 833.33 nM -2.03% | 10000 nM 0.91%

CCc1c(C(=O)C(N)=O)c2c(OCC(=O)O)cccc2n1Cc1ccccc1 [varespladib]
inactive: 1 nM 2.9% | 8.33 nM -0.54% | 100 nM 1.35% | 833.33 nM 1.32% | 10000 nM 0.87%

O=C(c1ccc(Nc2nccc(-c3cc4ccccc4s3)n2)cc1)N1CCC(N2CCCC2)CC1
inactive: 1 nM 2.48% | 8.33 nM 3.16% | 100 nM -1.73% | 833.33 nM 2.79% | 10000 nM -18.6%

CCCC[N+]1(C)[C@@H]2C[C@@H](OC(=O)[C@H](CO)c3ccccc3)C[C@H]1[C@@H]1O[C@@H]12 (stereo not given in full) [butylscopolamine-bromide]
inactive: 1 nM -2.47% | 8.33 nM -2.18% | 100 nM -2.19% | 833.33 nM 0.56% | 10000 nM -1.1%

COc1cc(/C=C/C(=O)O)ccc1O [ferulic-acid]
inactive: 1 nM 2.44% | 8.33 nM -0.76% | 100 nM -1.01% | 833.33 nM 3% | 10000 nM -0.17%

Cc1cn([C@H]2O[C@@H](CO)[C@H](O)[C@H]2F)c(=O)[nH]c1=O [clevudine]
inactive: 1 nM 3.12% | 8.33 nM -0.16% | 100 nM 1.71% | 833.33 nM 2.27% | 10000 nM 1.38%

O=C1NC(c2cccc([N+](=O)[O-])c2)=CCN1c1ccccc1O [icilin]
inactive: 1 nM -1.18% | 8.33 nM 2.89% | 100 nM 1.15% | 833.33 nM 0.66% | 10000 nM 0.77%

N=C(C[C@@H](O)COc1ccccc1-c1ccccc1)N1CCCCC1
inactive: 1 nM -5.21% | 8.33 nM -4.99% | 100 nM 0.04% | 833.33 nM -2.13% | 10000 nM -2.77%

Clc1ccc2nsnc2c1NC1=NCCN1 [tizanidine]
inactive: 1 nM 2.21% | 8.33 nM 4.56% | 100 nM 1.5% | 833.33 nM 2.93% | 10000 nM 0.03%

CC(C)(O)c1ccn2c(-c3ccc(F)c(-c4ccc(F)cc4C#N)c3)cnc2c1F
inactive: 1 nM -0.56% | 8.33 nM 0.82% | 100 nM 0.5% | 833.33 nM -1.01% | 10000 nM -2.58%

COCCOCCOc1ccc(C2=N[C@@](C)(C(=O)O)CS2)c(O)c1
inactive: 1 nM -1.16% | 8.33 nM 1.76% | 100 nM 1.19% | 833.33 nM 1.75% | 10000 nM 2.16%

Clc1ccc(C2=CCC[C@H]3CC[C@@H]2N3)cn1
inactive: 1 nM -2.02% | 8.33 nM 2.33% | 100 nM -0.54% | 833.33 nM 0.15% | 10000 nM -1.94%

CC1C(=O)OC2C(O)C34C5CC(C(C)(C)C)C36C(OC(=O)C6O)OC4(C(=O)O5)C12O (stereo not given) [ginkgolide-B]
inactive: 1 nM 1.36% | 8.33 nM 0.56% | 100 nM -1.98% | 833.33 nM 2.69% | 10000 nM 0.1%

CCCSc1nc(N[C@@H]2C[C@H]2c2ccc(F)c(F)c2)c2nnn([C@@H]3C[C@H](OCCO)[C@@H](O)[C@H]3O)c2n1 [ticagrelor]
inactive: 1 nM -0.64% | 8.33 nM 1.24% | 100 nM -0.46% | 833.33 nM 0.82% | 10000 nM 1.32%

O=C1c2ccccc2-c2c(NCCc3ccccc3)c(=O)[nH]c3cccc1c23
inactive: 1 nM -0.39% | 8.33 nM 1.98% | 100 nM 0.01% | 833.33 nM 2.52% | 10000 nM 1.12%

O=C(/C=C/c1cccnc1)NCCCCC1CCN(C(=O)c2ccccc2)CC1
inactive: 1 nM 3.22% | 8.33 nM -5.64% | 100 nM -20.3% | 833.33 nM -24.1% | 10000 nM -24.5%

O=C(O)CC(S)C(=O)O (stereo not given) [mercaptosuccinic-acid]
inactive: 1 nM 0.69% | 8.33 nM 3.36% | 100 nM 4.14% | 833.33 nM 3.72% | 10000 nM -0.09%

O=c1c2ccccc2oc2ccccc12 [xanthone]
inactive: 1 nM 1.22% | 8.33 nM 1.53% | 100 nM 1.84% | 833.33 nM -0.86% | 10000 nM -3.12%

CCOC(=O)[C@H](CCc1ccccc1)N[C@@H](C)C(=O)N1Cc2ccccc2C[C@H]1C(=O)O [quinapril]
inactive: 1 nM 1.54% | 8.33 nM 1.58% | 100 nM 0.68% | 833.33 nM 2.09% | 10000 nM 4.29%

Nc1cc2c3ccccc3ccc2c2ccccc12 [6-aminochrysene]
inactive: 1 nM 1.36% | 8.33 nM 2.29% | 100 nM 2.99% | 833.33 nM -3.94% | 10000 nM 1.34%

CC1=C(CCC(=O)O)c2cc3[nH]c(cc4nc(cc5[nH]c(cc1n2)c(C)c5C(C)O)C(C)=C4C(C)O)c(C)c3CCC(=O)O (stereo not given) [hematoporphyrin]
inactive: 1 nM 0.75% | 8.33 nM 5% | 100 nM 1.48% | 833.33 nM -0.76% | 10000 nM -6.32%

O=C(O)CCCCN(CCc1ccccc1OCc1ccc(CCc2ccccc2)cc1)Cc1ccc(C(=O)O)cc1 [cinaciguat]
inactive: 1 nM 1.27% | 8.33 nM 2.69% | 100 nM 2.55% | 833.33 nM 2.26% | 10000 nM -3.15%
